Experiments:
Assay type in all cases: functional
Plasmodium falciparum [1] = experiment: GSK_TCMDC: Inhibition of Plasmodium falciparum 3D7 in whole red blood cells, using parasite LDH activity as an index of growth. Test compounds present at 2uM
Plasmodium falciparum [2] = experiment: GSK_TCMDC: Inhibition of Plasmodium falciparum Dd2 in whole red blood cells, using parasite LDH activity as an index of growth. Test compounds present at 2uM
HepG2 = experiment: GSK_TCMDC: Percent inhibition of human HepG2 cell line. Test compounds present at 10uM.

| Structure (SMILES) | Inhibition (Plasmodium falciparum [1]) | Inhibition (Plasmodium falciparum [2]) | Inhibition (HepG2) |
| --- | --- | --- | --- |
| COc1ccc(CNCc2cccc(-c3cccc(-c4nc5ccccc5[nH]4)c3)c2)cc1.O=C(O)C(F)(F)F | 100% | 50% | 24% |
| COc1ccc2c(N/N=C/c3ccccc3[N+](=O)[O-])ccnc2c1 | 100% | 97% | 98% |
| COc1cccc(CNC(=O)c2ccnc(-c3cccc(CN(C)C4CCN(C)CC4)c3)c2)c1.O=C(O)C(F)(F)F | 100% | 46% | 19% |
| Cc1cc2nc(-c3ccc(OCC(=O)NCc4cccc(C(F)(F)F)c4)cc3)[nH]c2cc1C | 94% | 1% | 4% |
| O=C(Nc1ccccc1)N(Cc1ccccc1-c1cccc(CNCc2ccc3c(c2)OCO3)c1)C1CCN(Cc2ccccc2)CC1.O=C(O)C(F)(F)F | 100% | 64% | 35% |
| Cc1ccc(Nc2nc(N/N=C/c3ccccc3[N+](=O)[O-])nc(Nc3ccc([N+](=O)[O-])cc3)n2)cc1C | 100% | 81% | 4% |
| COCCNCc1ccc(-c2ccc(CNC3CCN(Cc4ccccc4)CC3)cc2)cc1.O=C(O)C(F)(F)F | 100% | 61% | 22% |
| CCc1nc2nc(C)cc(Nc3ccc4c(c3)OCCO4)n2n1 | 88% | 55% | 8% |
| CS(=O)(=O)CCNCc1cccc(-c2ccc3c(Nc4ccc(Oc5ccccc5)cc4)ccnc3c2)c1 | 100% | 96% | 18% |
| CCc1ccc(CN2CCC(CNC(=O)c3cc(-c4ccccc4F)cs3)C2)cc1.O=C(O)C(F)(F)F (centres undefined) | 100% | 3% | 29% |
| COc1ccccc1C(=O)Nc1cccc(N2CCC(NCc3ccc(-n4cccn4)cc3)CC2)c1 | 86% | 30% | 9% |
| COc1ccc(F)cc1-c1cccc(CNC2CCN(CC3Cn4c(=O)ccc5ccc(F)c3c54)CC2)c1.O=C(O)C(F)(F)F (centres undefined) | 100% | 27% | 46% |
| CCCCCCCN1CC[C@@H](CCCc2ccnc3ccc(OCCN4CCOCC4)cc23)[C@@H](CC)C1.O=C(O)C(=O)O | 89% | 3% | 14% |
| CCC1CCc2cc(N)cc(-c3nc4c(c(C)nn4CC)c(=O)[nH]3)c2O1 (centres undefined) | 86% | 42% | 0% |
| Nc1nc(N)c2c(CCc3ccc4ccccc4c3)cccc2n1 | 100% | 6% | 56% |
| O=C(Nc1ccccc1-c1ccccc1)C1CCCN1C(=O)Nc1ccc(Cl)cc1 (centres undefined) | 96% | 90% | 0% |
| CN1CCN(CC(=O)Nc2ccc(-c3ccc(-c4nc5ccccc5[nH]4)cc3)cc2)CC1 | 98% | 80% | 18% |
| Cc1cc(N/N=C/c2cccc([N+](=O)[O-])c2)c2ccc(C(F)(F)F)cc2n1 | 100% | 51% | 2% |
| CCOC(=O)N1CCN(C(=O)Nc2ccc(Cl)cc2)CC1 | 92% | 0% | 4% |
| O=C(/C=C/c1cccc2c1OCO2)Nc1ccnc2ccncc12 | 90% | 35% | 17% |
| O=C(Nc1cc(Cl)ccc1Cl)N[C@H]1CCN(CCCCCNC(=O)C2CC2c2ccc(Cl)c(Cl)c2)C1 (some centres undefined) | 97% | 1% | 49% |
| NCC1CCCN1Cc1ccc(-c2cccc(-c3nc4cc(F)ccc4[nH]3)c2)cc1.O=C(O)C(F)(F)F (centres undefined) | 100% | 31% | 38% |
| O=[N+]([O-])c1cc(C(c2ccc(O)c([N+](=O)[O-])c2)C(Cl)(Cl)Cl)ccc1O | 93% | 98% | 2% |
| Cc1cc(NC2CCCC2)nc(Nc2ccccc2F)n1 | 97% | 53% | 24% |
| Cc1ccc(N2C(=O)C3C(C2=O)C2(c4ccccc4)C(=O)C3(c3ccccc3)C(c3ccccc3)=C2c2ccccc2)cc1 (centres undefined) | 92% | 96% | 17% |
| COc1ccc(NC(=O)CCNc2cc(C)nc(NCc3cccc(C)c3)n2)cc1.O=C(O)C(F)(F)F | 100% | 25% | 14% |
| O=C(Nc1ccc(OC2CCN(Cc3ccccc3)C2)c(Cl)c1)c1ccsc1.O=C(O)C(F)(F)F (centres undefined) | 93% | 75% | 12% |
| Cc1noc(C)c1-c1ccc2c(Nc3cccc4c3-c3ccccc3C4=O)c(C(=O)NCc3ccccc3I)cnc2c1 | 99% | 99% | 27% |

Reference: ChEMBL document CHEMBL1157539, “Thousands of chemical starting points for antimalarial lead identification” (Nature, 2010)
